Screen size: about 290,000 compounds; about 3,000 (1%) were called active. Rule as the data show it: active = inhibition mostly above about 36% (no sharp cut-off); inactive = mostly below about 34%. Only a selection was taken, and actives are over-represented in it overall.
molecular target: T1, Nucleotide-binding oligomerization domain-containing protein 1, Homo sapiens (UniProt Q9Y239); assay: inhibition of NOD1-driven NF-kB reporter – cell-based, luminescence, uHTS, primary screen (AID 1578)
T1 sequence (whole entry): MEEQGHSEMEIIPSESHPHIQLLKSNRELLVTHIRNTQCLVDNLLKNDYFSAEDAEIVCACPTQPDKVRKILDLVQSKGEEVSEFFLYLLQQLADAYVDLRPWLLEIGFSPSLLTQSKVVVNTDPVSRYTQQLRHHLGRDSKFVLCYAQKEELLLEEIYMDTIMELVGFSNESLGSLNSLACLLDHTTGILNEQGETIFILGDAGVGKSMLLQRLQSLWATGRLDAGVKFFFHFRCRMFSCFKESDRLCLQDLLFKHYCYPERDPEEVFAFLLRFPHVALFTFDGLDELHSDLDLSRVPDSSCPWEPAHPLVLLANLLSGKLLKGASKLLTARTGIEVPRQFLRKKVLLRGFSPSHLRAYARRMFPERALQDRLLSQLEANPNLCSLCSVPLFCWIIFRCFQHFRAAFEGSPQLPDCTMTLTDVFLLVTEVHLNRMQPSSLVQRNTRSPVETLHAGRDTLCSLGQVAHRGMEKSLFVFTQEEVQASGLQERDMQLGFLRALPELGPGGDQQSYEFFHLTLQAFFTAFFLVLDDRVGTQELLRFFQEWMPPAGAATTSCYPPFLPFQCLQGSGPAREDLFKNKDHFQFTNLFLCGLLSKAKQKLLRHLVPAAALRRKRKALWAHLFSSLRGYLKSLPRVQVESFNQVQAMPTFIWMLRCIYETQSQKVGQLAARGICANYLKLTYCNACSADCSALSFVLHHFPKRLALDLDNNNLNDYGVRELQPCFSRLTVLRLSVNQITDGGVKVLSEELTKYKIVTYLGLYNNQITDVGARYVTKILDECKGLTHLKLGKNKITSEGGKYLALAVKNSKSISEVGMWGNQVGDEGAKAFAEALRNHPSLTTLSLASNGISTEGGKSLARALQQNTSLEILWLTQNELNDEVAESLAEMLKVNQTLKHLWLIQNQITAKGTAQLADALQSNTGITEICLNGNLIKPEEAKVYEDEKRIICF

outcome, active:
O=C(NCCc1ccccc1F)c1ccc2c(c1)OCCO2
Cc1ccc(N(Cc2cc(=O)[nH]c3ccccc23)C(=O)CCl)cc1
COc1cccc(-c2coc3c(C)c4oc(=O)c(CCC(=O)O)c(C)c4cc23)c1
COc1ccc(C)cc1NC(=O)CSc1ccc(-c2ccccn2)nn1
Clc1ccccc1C1=Nn2c(nnc2-c2ccncc2)SC1
Cc1csc2ncnc(N3CCN(C(=O)Nc4ccc(OC(F)(F)F)cc4)CC3)c12
O=C(OCn1ncc(Cl)c(Cl)c1=O)c1cccc(C(F)(F)F)c1
S=C(NCCc1ccccc1)Nc1cccc2cnccc12
Cc1ccc(-c2noc(CCCC(=O)NC3CCCCC3)n2)cc1
Cn1cnnc1Sc1ccc(/C=C/C(=O)c2ccc(O)cc2)cc1[N+](=O)[O-]
O=C(OCn1ncc(Br)c(Br)c1=O)c1c(F)cccc1F
O=C(Nc1ccc(Cl)c(Cl)c1)Nc1ccc(Br)cc1F
COc1ccccc1-c1nnc(SCC(=O)Nc2nc(-c3ccccc3)cs2)n1C
O=C(Nc1nnc(-c2ccco2)o1)c1ccc2ccccc2c1
Cc1ccc(Cc2c(C)c(C#N)c3[nH]c4ccccc4n3c2=O)cc1
Cc1ccc(S(=O)(=O)CC#CCOC(=O)c2ccc([N+](=O)[O-])cc2)cc1
Cc1ccc(NC(=O)CSc2ncnc3ccccc23)cc1S(=O)(=O)N1CCOCC1
CC1Cc2ccccc2N1S(=O)(=O)c1cccc(C(=O)N2CCN(c3ncccn3)CC2)c1 (centres undefined)
COc1cccc(CN(C)C(=O)CNC(=O)c2ccc(-c3ccccc3)cc2)c1OC
CC(=O)N1CC(C)Sc2ccc(S(=O)(=O)NCCc3ccc(C)cc3)cc21 (centres undefined)
CCCCCCCCC[n+]1cccc2c3ccccc3ccc21.[Br-]
CC1CCCCN1S(=O)(=O)c1ccc(C(=O)Nc2nnc(-c3ccccc3Cl)o2)cc1 (centres undefined)
CN(C)S(=O)(=O)c1cccc(NC(=O)CSc2cccc3cccnc23)c1
C/C(=N\Nc1nc2ccccc2[nH]1)c1ccccn1
Brc1ccc2ncnc(NCc3cccnc3)c2c1
S=c1[nH]nc(C2CCCCC2)n1/N=C/c1ccncc1
Cc1cc(Nc2nc3ccccc3nc2Cl)n(-c2ccc([N+](=O)[O-])cc2)n1
Cc1cc(C(=O)CN2C(=O)c3ccccc3S2(=O)=O)c(C)n1CC1CCCO1 (centres undefined)
Cc1ccc(S(=O)(=O)N2CCN(c3ncnc4sccc34)CC2)cc1
CCOc1cccc(-c2c(C(=O)N/N=C(\C)c3ccccn3)nnn2-c2nonc2N)c1
CCCn1c(SCC(=O)Nc2nc3c(s2)CCCC3)nc2c1c(=O)n(C)c(=O)n2C
N#C/C(=C\c1ccc(O)c([N+](=O)[O-])c1)c1nc2ccccc2s1
O=c1[nH]c(-c2ccccn2)nc2sc(-c3ccccc3)cc12
COc1nc(Nc2nc3ccccc3c(=O)[nH]2)nc2ccc(C)cc12
Cc1c([N+](=O)[O-])c2ccc(O)cc2n1-c1ccccc1
COc1ccc(-n2c(C)c(C(C)=O)c3cc(OC(C)=O)ccc32)cc1
Cc1ccc(NC(=O)Nc2nnc(-c3ccncc3)s2)cc1C
Cc1ccc(C)c(N2CCN(C(=O)CCS(=O)(=O)c3ccc4c(c3)NC(=O)C(C)S4)CC2)c1 (centres undefined)
Cn1ncc2c(N3CCN(c4ccc(Cl)c(Cl)c4)CC3)ncnc21
N#CC1=C(SCC(=O)NC23CC4CC(CC(C4)C2)C3)NC(=O)C(C#N)C12CCCCC2 (centres undefined)
COc1ccc2cc(C(N)=O)c(=Nc3ccc(C)cc3)oc2c1
CC(C)Cn1c(N)c(C(=O)CSc2ccc3c(c2)OCCO3)c(=O)n(C)c1=O
COc1ccc(OC)c(CCNC(=O)Cn2nc(C)c3c(C)n(-c4ccc(C)cc4)nc3c2=O)c1
O=c1cc(C(F)(F)F)[nH]c2ccc(OC(F)(F)F)cc12
CC(C)c1noc2ncc(C(=O)c3cc(Cl)cc(Cl)c3O)cc12
COc1ccccc1-c1nnc(Nc2nc3c(OC)cccc3s2)o1
O=c1cc(C(F)(F)F)nc(SCc2cccc3ccccc23)[nH]1
Cc1ccc(-c2csc3ncnc(Sc4nnc(CN5CCCCCC5=O)o4)c23)cc1
CCOC(=O)c1c(N2C(=O)Nc3cc(Cl)c(Cl)cc3N2O)sc2c1CCCCC2
Cc1cccc(CS(=O)(=O)c2ncc(Cl)c(C(=O)Nc3c(C)cccc3C)n2)c1
O=C(c1ccc(S(=O)(=O)c2cccc(Cl)c2)c([N+](=O)[O-])c1)N1CCN(Cc2ccccc2)CC1
CCCc1cc(=O)n2[nH]cc(-c3ccc(Cl)cc3)c2n1
Cc1ccc2nc(-c3ccc4c(c3)OCCO4)cn2c1
COc1cc(OC)cc(C(=O)Nc2nc(-c3ccccc3)c(-c3ccccc3)o2)c1
OCCCNc1cc(-c2ccnc(Nc3cccc(Cl)c3)n2)ccn1
Cc1c(CCC(=O)O)c(=O)oc2cc(OCc3ccccc3Br)ccc12
O=C(Nc1ccc2nc3n(c(=O)c2c1)CCCCC3)c1c(F)ccc([N+](=O)[O-])c1F
Cc1cccc(-c2nnc(NC(=O)c3ccc(Cl)cc3)o2)c1
O=C(Nc1ccccc1C(=O)O)c1cc(S(=O)(=O)Nc2ccccc2)ccc1Cl
O=[N+]([O-])c1ccc(Oc2ccc(F)cc2)c2ccncc12
Cc1c(C(=O)Nc2nonc2-c2ccc(F)cc2)oc2ccc(F)cc12
O=C(CCl)N1N=C(c2cccs2)CC1c1ccco1 (centres undefined)
Nc1nccc(-c2ccc(-n3cnc4ccccc43)cc2)n1
CCOC(=O)COc1ccc2ccccc2c1/C=C/[N+](=O)[O-]
Cc1ccc(-c2csc(NC(=O)c3ccc4c(=O)n5c(nc4c3)CCCCC5)n2)cc1
O=C(Nc1ccc(Oc2ccccc2)cc1)C1CCN(c2c3c(nc4ncnn24)CCC3)CC1
O=C(NC(=S)N(CCCCO)C1CCCCC1)c1sc2ccccc2c1Cl
O=C(Nc1nc(-c2ccccc2)cs1)c1ccccc1NS(=O)(=O)c1ccc(F)cc1
CCOc1ccc(S(=O)(=O)Nc2cnc3ccccc3c2)cc1
